Assay outcomes (PubChem BioAssay)
Compounds with a hit are over-represented: about 12% of the library has one in this group of screens.
HP1b binding inh – blocks HP1-beta chromodomain binding to methylated histone tails; P83916; 0.56% of 390,000 active; AlphaScreen HP1-beta / biotin-H3K9me3 peptide binding; AID 540317; Potency, µM (doses to about 114 µM), without a hit: at the top dose activity change, negative = inhibition, actives largely listed as inhibitors; further: nearly all actives have a fitted effect of over 70% in size
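Compound inhibition of the preformed complex between 50 nM HP1-beta and 50 nM biotinylated H3K9me3 peptide was read by AlphaScreen. Buffer was PBS pH 7.4 with 0.01% Tween-20. Incubations ran 30 min at room temperature, with 10 ug/mL donor/acceptor beads.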
Sfp PPTase inh – blocks B. subtilis Sfp PPTase activity. Q9F4F7. Biochemical Sfp PPTase activity, qHTS. Potency, µM, for the others: largest response in the series, negative = inhibition, actives largely listed as inhibitors. 3.5% of 310,000 active;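 further: the enzyme is Sfp with the accession as filed and its product quenches rhodamine fluorescence; 0% = enzyme reaction without inhibitor and -100% = no enzyme wells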
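Reaction rates are the 30-min fluorescence difference (ex 525, em 598 nm) in wells containing 15 nM Sfp, 5 uM rhodamine-CoA and 12.5 uM BHQ-2-YbbR at pH 7.6 with 10 mM MgCl2.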
BAZ2B inh – BAZ2B (human) inhibition | Q9UIF8 | 4.4% of 360,000 active | Potency, µM (series often up to 114 µM), for the others: at the highest dose activity change, negative = inhibition, actives largely listed as inhibitors | AlphaScreen BAZ2B-H3K14Ac peptide displacement | AID 504333; further: on the % scale 0 is the no-effect control and ±100 the full control effect; nearly all actives have a fitted effect of over 60% in size
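Complex of BAZ2B and biotin-H3K14Ac (50 nM apiece) forms over 30 min at RT, then faces library compounds up to 110 uM for another 30 min; AlphaScreen beads added, 20 min dark incubation, luminescence read.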
G9a inh – blocks human histone lysine methyltransferase G9a | Q96KQ7 | AID 504332 | 8.8% of 350,000 active | Potency, µM (series often up to 102 µM), for inactives: at the top dose activity, negative = inhibition, usual class: inhibitors | G9a H3K9 monomethylation, AlphaScreen, 2 h; further: on the % scale 0 is the no-effect control and ±100 the full control effect; nearly all actives have a fitted effect of over 75% in size
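Methyltransferase reactions run at room temperature for 2 h (20 nM enzyme, 500 nM biotin-H3K9 peptide, 20 uM SAM) after a 15 min compound preincubation; product detected by AlphaScreen beads and anti-H3K9me1 antibody.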
JMJD2A Tudor – JMJD2A Tudor domain (human) inhibition | AlphaScreen JMJD2A-Tudor / H3K4me3 peptide binding | Potency, µM (series often up to 114 µM), inactives show top-dose activity change, negative = inhibition, most hits filed as inhibitors | O75164 | 4.4% of 390,000 active | AID 504339; further: on the % scale 0 is the no-effect control and ±100 the full control effect; nearly all actives have a fitted effect of over 50% in size
An asterisk follows results filed as active; ? = inconclusive; / = no result shown; ! = repeats disagree; [ ] = remark or other dose. The call rests on the fitted dose curve; in most records, active means well fitted curve in the direction sought with a large enough effect; inconclusive means small, poorly fitted or top-dose-only effect, or another doubt; inactive means no such curve, though single readings can be large; an effect the other way counts as inactive or inconclusive. Potency means the concentration at half of the fitted maximal effect.

SMILES	HP1b binding inh	Sfp PPTase inh	BAZ2B inh	G9a inh	JMJD2A Tudor
Cn1c(SCC(=O)Nc2ccc3nc(SCC(=O)N4CCCC4)sc3c2)nnc1-c1ccc(N)cc1	24%	-28%	?	10µM*	-23%
Cc1ccc(S(=O)(=O)NC(=O)Nc2ccc(F)cc2)cc1	25%	14%	2%	11%[59 µM]	-14%
Cc1ccc(S(=O)(=O)N2CCN(CC3CC4C=CC3C4)CC2)cc1 (stereo not given)	28µM*	?	18µM*	7.9µM*	0.79µM*
Cc1cccc(-n2c(N)cc(=O)[nH]c2=S)c1	11%	-4%	5%	50µM*	-13%
Cc1ccccc1Nc1nnc(C)c(=O)n1N	5%	-11%	5%	-30%[59 µM]	-25%
Cc1cn(CCC(=O)Nc2ccc(N3CCOCC3)cc2)c2ccccc12	-10%	-3%	?	45µM*	?
Cc1ccc(NC(=O)CCS(=O)(=O)c2cc3c(cc2Cl)NC(=O)CO3)cc1	22%	15%	-21%	35%	-21%
CN(C(=O)c1cc(Cl)c2c(c1)OCCO2)c1c(N)n(Cc2ccccc2)c(=O)[nH]c1=O	61%	/	5%	-50%	-3%
COc1ccc(C2=NN(CN3C(=O)C(=O)c4ccccc43)C(c3ccc(OC)cc3)C2)cc1 (stereo not given)	9%	-4%	?	45µM*	?
COCCNC(=O)/C(C#N)=C/c1cccc(/C=C(\C#N)C(=O)NCCOC)c1	0%	20µM*	-3%	-9%[59 µM]	-11%
N#Cc1cc2ccccc2nc1SCc1ccccn1	50%	-21%	27%	35µM*	0%
Cc1cc(C)nc(SCC(=O)Nc2cc(C)on2)n1	14%	12%	34%	7%[59 µM]	-14%
Cc1ccc(C(=O)OC2CCS(=O)(=O)c3sccc32)cc1 (stereo not given)	19%	1%	-4%	2%	-5%
CN(C(=O)CSc1nnc(Nc2ccccc2F)s1)C1CCS(=O)(=O)C1 (stereo not given)	27%	/	/	/	-10%
CCCCCn1c(=N)n(CC(O)COc2ccccc2OC)c2ccccc21 (stereo not given)	9%	25µM*!	-9%	-50%	-25%
CCn1c(-c2cc(-c3cc(C)ccc3C)nc3ccccc23)n[nH]c1=S	15%	-6%	?	28µM*	56µM*
CN(C)N(C(=O)c1cc(-c2cccs2)nn1-c1ccccc1)C1CCS(=O)(=O)C1 (stereo not given)	14%	/	20%	18µM*	-22%
C=CCn1c(Cc2cccs2)nnc1SCC(=O)c1ccc(F)cc1	55%	2%	7%	40µM*	56µM*
S=C(NCCCN(Cc1ccc(Cl)cc1)c1ccc(-c2ccccc2)cn1)NCCCN(Cc1ccc(Cl)cc1)c1ccc(-c2ccccc2)cn1	-7%	/	/	/	?
CCn1c(SCC(=O)c2ccc3c(c2)OCCO3)nnc1C(C)C	-12%	?	0%	45µM*	-16%
Cc1ccc(-n2c(CSc3nc(C)cc(C)n3)n[nH]c2=S)cc1	25%	2%	-1%	4µM*	25µM*
COC(=O)C1=C(C)N(Cc2ccc(C)cc2)C(=O)/C1=C\c1ccc(O)c(OC)c1	22µM*	50µM*	50µM*	19%[2.33 µM]	25µM*
COC(=O)c1cc2oc3ccccc3c2n1CC(=O)Nc1cccc(SC)c1	7%	/	0%	0%[59 µM]	-16%
COc1ccc(CNC(=O)C2CCN(c3nc(-c4ccccc4)nc4c3CCC4)CC2)cc1	27%	50µM*	-23%	26%	-19%
CCCCC1=CC2=C(OC(C)=O)C(=O)C(C)(OC(=O)c3ccco3)C(=O)C2=CO1 (stereo not given)	/	0%	/	/	/
SMILES	HP1b binding inh	Sfp PPTase inh	BAZ2B inh	G9a inh	JMJD2A Tudor
Cc1ccc(S(=O)(=O)N[C@H]2COC(=O)C/C=C\[C@@H](C)[C@H](NS(=O)(=O)c3ccc(C)cc3)COC(=O)[C@H](C)NC(=O)C/C=C\[C@H]2C)cc1	/	16%	/	/	/
COc1cc(NC(=O)CSc2ncnc3sc4c(c23)CCC(C)C4)c(C(=O)O)cc1OC (stereo not given)	5%	45µM*	-29%	20µM*	-18%
COc1ccc(OC)c(NC(=S)NCCCN2CCOCC2)c1	19%	50µM*	-23%	?	-7%
COc1cc(N2CCCC2)c(OC)cc1/C=C(/C#N)c1ccc(Br)cc1	?	-11%	13µM*	2.8µM*	20µM*
COc1ccccc1CCNC(=O)c1ccc2nc[nH]c2c1	14%	9%	50µM*	-1%	-21%
COc1ccc(/C=N/N2CCN(c3ccc(Cl)cc3)CC2)cc1	18%	14%	-24%	9%	-18%
COc1cc2nc(N3CCN(C(=O)[C@H]4CCCO4)CC3)nc(N)c2cc1OC	/	-1%	/	/	/
CCCCCCCC(=O)NNC(=O)c1ccc(F)cc1	26%	7%	0%	37%[0.501 µM]	-4%
COc1ccc(/C(C)=N/N=C(\C)c2ccc(OC)cc2OC)c(OC)c1	8%	3%	0%	9%[59 µM]	-9%
Cc1ccc(NC(=O)CSc2nc3ccc(NC(=O)CCc4ccccc4)cc3s2)c(C)c1	14%	/	-10%	3%[59 µM]	-8%
CCOc1ccc(N2C(=O)CC(NCCc3ccc(S(N)(=O)=O)cc3)C2=O)cc1 (stereo not given)	45%	2%	4%	25µM*	-11%
Nc1c(C(=O)NCc2cccnc2)sc(=S)n1-c1ccccc1	-43%	13µM*	-11%	?	?
CCOc1ccccc1Nc1nnc(SC(C)C(=O)Nc2nc(-c3ccccc3)cs2)s1 (stereo not given)	25%	3%	-7%	?	-9%
COc1cc(F)cc(-c2ccc3c(c2)c(C#Cc2ccsc2)c(-c2cc(OC)cc(OC)c2)n3C)c1	76%	/	/	/	0%
CC1(C)CC(=O)C2=C(C1)c1c(ccc3ccccc13)NC2c1ccco1 (stereo not given)	5%	-24%	?	50µM*	?
Oc1ccc(C2C(c3ccccc3)=NN=C(c3ccccc3F)N2O)c(O)c1 (stereo not given)	-16%	-7%	?	50µM*	-31%
CCCC(=O)N(c1ccc(C(=O)O)cc1)c1nc(-c2ccccc2)c(C)s1	26%	-7%	-16%	-9%	-15%
COC(=O)c1ccc(-n2nnnc2SC)cc1	-11%	?	9%	10µM*	-9%
Cc1ccc2c(c1)c1c3n2CCN(C(=O)c2cccc(C(F)(F)F)c2)C3CCC1 (stereo not given)	-24%	/	28µM*	7.9µM*	?
COc1ccc(NC(=O)CN(C)C(=O)C(C)Sc2ccccc2)cc1 (stereo not given)	31%	2%	2%	7%	-10%
CC(=O)NC(c1cc(Cl)c2ccccc2c1O)C(C)C (stereo not given)	47%	/	-3%	-13%[0.501 µM]	-7%
COc1ccc(OC)c(-n2c(=S)[nH]c3cc(C(=O)NCCCN4CCCC4=O)ccc3c2=O)c1	/	?	-34%	28µM*	/
Cc1ccc(C)c(NC(=O)CSc2nc3ccc(N4C(=O)c5ccccc5C4=O)cc3s2)c1	42%	-19%	-1%	11µM*	-21%
CC(=O)c1cccc(NC(=O)c2sc3nc4n(c(=O)c3c2C)CCCC4)c1	16%	22%	-38%	-9%	?
CN1CCN(c2ccccc2NC(=O)c2cc3c(s2)-c2ccccc2OC3)CC1	25%	79µM*	-34%	-38%	-12%
